# Measurements: PubChem BioAssay (NCI)
# This is part of a sample that, as a whole, favours compounds with a hit. Of some 83,000 tested, about 20% had one in any assay.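 Testing used 96-well plates and a 48-hour single-concentration exposure. Example: -40 means 40% of the starting cells died.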 Values without a mark were called inactive. Calls of active or inactive are those of the source. How the source made its calls: active means growth percent below 10; inactive means the rest.
# Assays:
# Experiment in all cases: NCI-60 one-dose screen, 48 h (100 = growth as untreated, 0 = no growth, -100 = all killed)
# Conditions in all cases: 10 µM
# SR leukemia = tested on: SR leukemia
# RPMI-8226 leukemia = tested on: RPMI-8226 leukemia
# OVCAR-8 ovarian = tested on: OVCAR-8 ovarian
# OVCAR-5 ovarian = tested on: OVCAR-5 ovarian
# OVCAR-4 ovarian = tested on: OVCAR-4 ovarian
# SK-OV-3 ovarian = tested on: SK-OV-3 ovarian
# IGROV1 ovarian = tested on: IGROV1 ovarian
# OVCAR-3 ovarian = tested on: OVCAR-3 ovarian
# HS 578T breast = tested on: HS 578T breast
# NCI/ADR-RES ovarian = tested on: NCI/ADR-RES ovarian
# T-47D breast = tested on: T-47D breast
# BT-549 breast = tested on: BT-549 breast
# MDA-MB-435 melanoma = tested on: MDA-MB-435 melanoma
# SW-620 colon = tested on: SW-620 colon
# MCF7 breast = tested on: MCF7 breast
# HCT-116 colon = tested on: HCT-116 colon
# KM12 colon = tested on: KM12 colon
SMILES,growth (SR leukemia),growth (RPMI-8226 leukemia),growth (OVCAR-8 ovarian),growth (OVCAR-5 ovarian),growth (OVCAR-4 ovarian) [%],growth (SK-OV-3 ovarian) [%],growth (IGROV1 ovarian),growth (OVCAR-3 ovarian),growth (HS 578T breast),growth (NCI/ADR-RES ovarian),growth (T-47D breast),growth (BT-549 breast),growth (MDA-MB-435 melanoma),growth (SW-620 colon),growth (MCF7 breast),growth (HCT-116 colon),growth (KM12 colon)
C[C@@H]1C(=O)N(C[C@H](Cc2ccccc2)NC(=O)OCc2ccccc2)[C@]1(Cc1ccccc1)C(=O)OCc1ccccc1,35.2%,30.1%,40.7%,65.8%,22.1,54.8,69.5%,61.3%,78.8%,27%,7.82% (active),62.9%,52%,52.6%,35%,32.3%,26.6%
COc1ccc(Nc2ccnc(N3CCN(c4ccnc5cc(Cl)ccc45)CC3)n2)cc1,1.29% (active),-23.1% (active),0.239% (active),9.98% (active),10.7,12.7,-0.0353% (active),15.8%,10.4%,-2.96% (active),-7.73% (active),-11.5% (active),-4.38% (active),7.57% (active),2.5% (active),0.434% (active),2.49% (active)
CN(C)c1ccc2cc(-c3cc4c(oc3=O)-c3ccccc3OC4O)c(=O)oc2c1 (stereo not drawn),-12.7% (active),-9.42% (active),13.6%,-9.51% (active),26,28.8,-28.7% (active),-30% (active),-7.78% (active),0.415% (active),-12.3% (active),-17.4% (active),-23.8% (active),17.1%,18.7%,12.8%,-37.7% (active)
COc1ccc2nc(C)cc(Nc3ccc(Cl)cc3)c2c1,113%,102%,101%,101%,90.5,105,98.2%,105%,112%,102%,102%,103%,108%,106%,89%,101%,107%
COc1ccc(-c2csc(-c3cc(Cl)cc(Cl)c3Cl)n2)cc1,88.8%,93.5%,29.7%,109%,85.2,90.5,58.3%,105%,80.4%,97.1%,50.6%,102%,80.7%,46.4%,56.2%,108%,86.9%
Cc1cc(=O)oc2cc(OCc3cn(CC(O)CO)nn3)ccc12 (stereo not drawn),97.9%,92.9%,103%,113%,116,100,107%,117%,27%,105%,86.8%,97.5%,116%,74%,109%,98.8%,111%
CCOc1nc(-c2ccccc2)cc2c(O)c(C(=O)NCCCO)[nH]c(=O)c12,141%,51.2%,108%,92.4%,103,84.6,57.6%,93.1%,100%,113%,97.4%,97.6%,94.9%,96.4%,90.3%,98.9%,99.1%
C/C(=N\NC(=O)c1sc(=S)n(C)c1N)c1cc2ccccc2o1,42.6%,42.5%,69.6%,74.1%,61,133,37.5%,65%,61.6%,49.1%,78.2%,87.2%,41%,81.3%,34.8%,59.1%,21.5%
CCOC(=O)c1c(O)c2cc(-c3ccccc3)nc(OCC)c2c(=O)n1C,98%,39.2%,104%,104%,90.1,107,69.8%,103%,93%,82.2%,94.7%,133%,90.1%,104%,93.8%,87.7%,104%
